# Measured values as given in PubChem BioAssay AID652208 (Broad Institute, 2013).
# Measured potencies and affinities stand elsewhere. Values without a mark were called inactive.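 The calls were made as follows: active = Loss of cell signal with fitted half-effect dose at or below twice the top valid tested dose; inconclusive = Poor fit, or flat fit from -70 to -30 percent; inactive = Half-effect above limit, rising signal, or flat within 30 percent.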
# Assay: HEK293T cell cytotoxicity, dose response, cytotoxicity control for HIV Vif inhibitor project, cherry-picks (AID 652208);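 also: 0% = median neutral control wells and -100% = median staurosporine control wells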
# Details: HEK293T viability, CellTiter-Glo luminescence, 24 h; series mostly up to 26 µM; activity change, negative = cytotoxicity: at the top concentration
row,Compound,"activity change, negative = cytotoxicity [%]"
1,O=C(Cc1ccccc1)OCC(=O)c1ccc(F)cc1,6.43
2,O=C(Cn1ncc2c3ccccc3n(Cc3cccc(Cl)c3)c2c1=O)N1CCC2(CC1)OCCO2,-16.2
3,CC(C)CC(NC(=O)C1CCCCC1)C(=O)N1CCC2(CC1)OCCO2 (stereo unspecified),3.21
4,CC(Cc1ccc(O)cc1)NCC(O)c1cc(O)cc(O)c1 (stereo unspecified),6.1
5,O=C(NC1(C(F)(F)F)Oc2ccc(Cl)cc2O1)N1CCC2(CC1)OCCO2 (stereo unspecified),-0.948
6,CN1CCc2nc3ccc(F)cc3c(C(N)=O)c2C1,4.45
